Source: PubChem
Only some compounds are listed: those with a hit (about 9% of all), similar ones and a draw of the others.
IMPase Li cell: membrane-permeable IMPase blocker, potentiated with lithium. CHO-M1 cells, IP1 TR-FRET (IP-One), carbachol + lithium. Potency, µM (top dose mostly 59.4 µM), inactives show top-dose activity, negative = IMPase inhibition, actives largely listed as inhibitors. 210,000 compounds, 0.35% hits; active = well fitted curve in the direction sought with a large enough effect; inconclusive = small, poorly fitted or top-dose-only effect, or another doubt; inactive = no such curve, though single readings can be large; an effect the other way counts as inactive or inconclusive;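 also: IP1 builds up when IMPase is blocked and the TR-FRET signal falls; plate controls were basal vehicle for no effect and high inhibitor control for full effect; nearly all actives have a fitted effect of over 50% in size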
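Lithium-sensitised IP1 accumulation assay; M1-expressing CHO cells treated 30 min at 37C with compound. Competitive antibody detection by time-resolved FRET followed a 10 min room-temperature lysis step.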
Lamin A splicing: changes lamin A minigene splicing in HeLa cells. HeLa LMNA splicing GFP/RFP minigene ratio, 48 h. Potency, µM (titrated, usually from 46.1 µM), without a hit: at the top dose ratio change, negative = inhibition, actives largely listed as inhibitors. 200,000 compounds, 0.01% hits. AID 1487; active = well fitted inhibition curve with a large enough effect in the signal ratio, with a control signal flat, not every such curve was filed as active; inconclusive = small, poorly fitted or top-dose-only effect, or effect the other way, or a change in a side signal; the % refers to the signal ratio
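Read-out is the ratio of GFP to DsRed2 object intensity, acquired by 488 nm laser-scanning cytometry on HeLa lamin A-EGFP minigene reporter cells. Compound incubation 48 hrs at 37 °C in Opti-MEM with 2% FBS; DMSO 0.5% final.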
HPGD block: inhibitors of human 15-hydroxyprostaglandin dehydrogenase (HPGD); P15428; purified HPGD, NADH fluorescence kinetic, PGE2 substrate; Potency, µM, inactives show at the highest dose activity change, negative = inhibition, hits mostly inhibitors; 150,000 compounds, 4.3% hits; AID 894
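20 nM HPGD preincubated 15 min at room temperature with compound in 50 mM Tris-HCl pH 8, 0.01% Tween 20. Started with 1 mM NAD+ and 30 uM prostaglandin E2; NADH fluorescence (360/450 nm) read 5 times over 30-s intervals, last minus first.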
KinaseGlo FLuc: blocks Kinase-Glo luciferase, a counter-screen artifact | Q27757 | Kinase-Glo luciferase, ATP luminescence, 8 min | Potency, µM (doses to about 38.3 µM), for the others: top-dose activity change, negative = inhibition, most hits filed as inhibitors | 200,000 compounds, 0.28% hits | AID 1379; active = well fitted curve in the direction sought with a large enough effect; inconclusive = small, poorly fitted or top-dose-only effect, or another doubt; inactive = no such curve, though single readings can be large; an effect the other way counts as inactive or inconclusive; also: nearly all actives have a fitted effect of over 60% in size
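Luminescence was the read-out, taken after 8-minute incubation at ambient temperature. Luciferase turned over luciferin with 10 uM ATP in imidazole pH 7.2 buffer containing KCl, MgCl2, Tween 20 and BSA.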
ALDH1A1 inh: blocks purified human ALDH1A1 activity. P00352. Purified ALDH1A1, NADH fluorescence, propionaldehyde substrate. Potency, µM (highest dose often 75.3 µM), without a hit: at the highest dose activity, negative = inhibition, most hits filed as inhibitors. 220,000 compounds, 7.3% hits. AID 1030;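 also: plate controls were no enzyme wells and a reference inhibitor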
Target sequence (P00352 whole entry, looked up): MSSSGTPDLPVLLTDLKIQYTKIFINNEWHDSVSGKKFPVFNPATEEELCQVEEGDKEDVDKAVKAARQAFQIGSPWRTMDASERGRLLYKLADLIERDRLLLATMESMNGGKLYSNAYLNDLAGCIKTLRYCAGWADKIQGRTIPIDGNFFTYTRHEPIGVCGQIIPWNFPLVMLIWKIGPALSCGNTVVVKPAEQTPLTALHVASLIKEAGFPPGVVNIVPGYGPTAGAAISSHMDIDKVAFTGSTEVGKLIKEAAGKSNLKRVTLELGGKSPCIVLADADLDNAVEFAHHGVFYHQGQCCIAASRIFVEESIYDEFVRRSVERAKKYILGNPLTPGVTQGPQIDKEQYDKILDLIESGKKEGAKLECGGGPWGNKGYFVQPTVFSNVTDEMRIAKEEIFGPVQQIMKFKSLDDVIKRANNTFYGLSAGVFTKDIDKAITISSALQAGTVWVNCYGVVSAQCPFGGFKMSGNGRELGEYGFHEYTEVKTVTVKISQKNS
Active calls of the source: *; ? = inconclusive; . = no result shown; [ ] = dose if it differs, or a comment. Unless noted, calls follow the shape of the dose curve; as a rule, active = well fitted inhibition curve with a large enough effect (not every such curve was filed as active); inconclusive = small, poorly fitted or top-dose-only effect, or another doubt; inactive = no such curve, though single readings can be large or run the other way. Unless noted, % is scaled to controls: 0 for no effect and ±100 for the full control effect; potency is read from the fitted curve at half-maximal effect.

SMILES | IMPase Li cell | Lamin A splicing | HPGD block | KinaseGlo FLuc | ALDH1A1 inh
COc1cccc(C(=O)N2CCN(Cc3ccccc3[N+](=O)[O-])CC2)c1 | 3.0% | -4.7% | 0.7% | 2.0% | ?
Clc1cccc(Cl)c1/C=C/c1nc2ccccc2[nH]1 | 11.9%[38.3 µM] | ? | ? | -21.7% | ?
Clc1cccc(Cl)c1/C=N\Nc1nccs1 | 13.5%[38.3 µM] | 11.5% | 7.94µM* | -3.3% | ?
CC(C)(C)c1ccccc1NC(=S)NC1CCCCC1 | 8.8% | ? | . | 0.7% | -1.4%
CCOC(=O)c1c(NC(=O)Cc2cccs2)sc(C)c1C | 31.4%[38.3 µM] | 0.2% | ? | -7.5% | 12.6µM*
CCOc1c(Cl)cc(C(=O)Nc2ccccc2C(=O)O)cc1Cl | -8.5%[38.3 µM] | ? | 14.1µM* | -2.7% | ?
Cc1occc1C(=O)NCc1ccccc1 | -10.1%[38.3 µM] | -4.0% | -21.1% | -4.3% | -1.6%
Cc1ccc(-c2n[nH]c(=S)c3ccccc23)cc1 | ? | -17.4%[46 µM] | . | 0.6% | 0.355µM*
N#Cc1c(NC(=O)CSc2ncn[nH]2)sc2c1CCCC2 | 30.2%[38.3 µM] | ? | -18.3% | -3.3% | -15.0%
O=C(Nc1ccccc1N1CCCC1)c1ccc(Br)o1 | 44.3%[38.3 µM] | -0.8% | -6.3% | -3.7% | ?
Cc1nnn(C23CC4CC(CC(C(=O)NN)(C4)C2)C3)n1 | 4.0% | -5.3% | 2.3% | -2.1% | 1.41µM*
O=C(CSc1nc2ccccc2n1S(=O)(=O)c1ccccc1)N1CCCCC1 | -3.3%[38.3 µM] | -3.8% | 1.78µM* | 2.6% | -6.2%
O=c1c2nnn(Cc3ccccc3)c2ncn1C/C=C/c1ccccc1 | 10.2%[38.3 µM] | -13.1% | 14.1µM* | 3.0% | -4.7%
O=C(OCC(F)(F)C(F)F)c1ccccc1C(=O)Oc1ccc(F)cc1F | 15.0%[38.3 µM] | 4.0% | -26.7% | -0.6% | -5.8%
CC(C)=CCNc1ncnc2c1c(C#N)cn2[C@H]1O[C@@H](CO)[C@@H](O)[C@@H]1O | 2.1% | . | -4.7% | -3.2%[7.66 µM] | -7.8%[13.5 µM]
COc1cccc(-n2ccn(CC(=O)Nc3ccccc3F)c(=O)c2=O)c1 | . | 9.3%[46 µM] | . | . | .
CN1C(=O)NC(NS(=O)(=O)c2ccc(N)cc2)(C(F)(F)F)C1=O (stereo not drawn) | -4.2% | -3.0%[46 µM] | . | 6.2% | ?
O=C1CC(N2CCN(c3ccccc3Cl)CC2)C(=O)N1c1ccccc1 (stereo not drawn) | 7.6%[38.3 µM] | 9.2% | -12.8% | 3.3% | 25.1µM*
Fc1ccccc1CSc1nc2ncccc2[nH]1 | 19.4%[38.3 µM] | 15.5% | 17.8µM* | -9.1% | 22.4µM*
O=C(O)/C=C\C(=O)Nc1ccc2c(c1)C(=O)c1cc(F)ccc1-2 | -1.9% | . | -3.7% | -3.4%[7.66 µM] | ?
COc1ccc(N=CC2=C(O)c3ccccc3C2=O)c(OC)c1 | -9.3%[38.3 µM] | 2.7% | -21.2% | 4.47µM* | ?
Cc1ccccc1OCc1nnc(SCC(=O)Nc2ccc3c(c2)OCO3)n1C | 8.9%[38.3 µM] | 24.4% | -15.6% | 1.6% | 8.5%
Cn1c(-c2ccc3c(c2)OCO3)cnc1NCc1cccc(O)c1 | 16.9% | 5.8%[46 µM] | . | 1.4% | 12.6µM*
O=C(COC(=O)C1CCC1)NCc1ccccc1Cl | 0.5%[38.3 µM] | 2.7% | 8.91µM* | -5.1% | ?
Cn1c(=O)[nH]c2cc(-c3noc(-c4ccc(Br)cc4)n3)ccc21 | . | -0.4%[46 µM] | . | . | .
SMILES | IMPase Li cell | Lamin A splicing | HPGD block | KinaseGlo FLuc | ALDH1A1 inh
O=c1c2ccccc2c(C=NCCCN2CCOCC2)c(O)n1Cc1ccccc1 | 10.6%[38.3 µM] | ? | -27.5% | -8.2% | 14.1µM*
COc1ccccc1NC(=O)c1ccc(-c2ccc(Br)cc2)o1 | ? | -20.2% | ? | 18.0% | ?
CCOc1ccc(Nc2nc3cc(S(=O)(=O)N(CC)CC)ccc3o2)cc1 | 25.3%[38.3 µM] | ? | 3.55µM* | 1.6% | 3.16µM*
C=C(C)C1Cc2c(C)nn(-c3nc(C)cc(C)n3)c2C1 (stereo not drawn) | 0.5%[38.3 µM] | ? | -16.8% | -9.4% | 20µM*
COc1cc(SC#N)ccc1N=Cc1c(C)[nH]n(-c2ccc(C)c(C)c2)c1=O | 1.7% | ? | -15.3% | ? | 0.282µM*
COc1ccc(CN(C2CCCCC2C)S(=O)(=O)c2ccc(S(=O)(=O)N(C)C)cc2)cc1OC (stereo not drawn) | 2.7% | ? | -12.7% | 6.0% | 3.55µM*
O=C(NC1CCCCCC1)c1ccc(=O)n(Cc2ccccc2)n1 | 4.2% | 4.3%[46 µM] | . | -2.5% | ?
Cc1cccc(NC(=S)NNC(=O)c2csc3c2CCC(C)C3)c1 (stereo not drawn) | 21.5%[38.3 µM] | ? | -8.1% | -3.3% | 22.4µM*
COc1ccccc1/C=C/C=N/n1c(-c2cc(C)[nH]n2)n[nH]c1=S | -0.7% | -9.9% | 14.1µM* | 1.1% | ?
